# According to the supplement of paper PMC6411743:
# ± gives the standard deviation of the averaged measurements. About 5,400 targets were measured; listed, in parts, are those with the largest changes and a random draw of the rest.
# Compound: Nc1nc2c(ncn2[C@@H]2O[C@H](COP(=O)(O)OP(=O)(O)OP(=O)(O)O)[C@@H](O)[C@H]2O)c(=O)[nH]1 [guanosine triphosphate]
# Assay: NP40-soluble protein abundance relative to vehicle (solubility fold change) (ratio); higher = more soluble protein in presence of GTP
# Description: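 Solubility proteome profiling in Jurkat crude lysate. Lysate was treated with Mg-GTP (0.1-10 mM) for 10 min at room temperature and 3 min at 37 °C, then solubilised with 0.8% NP40 and benzonase, followed by ultracentrifugation. Proteins were quantified by TMT10 LC-MS/MS; the value is the NP40-soluble abundance relative to the NP40-processed vehicle, from 3 independent experiments.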
# Chain of UniProt Q9BRQ6 (Q9BRQ6 whole entry, one chain of several): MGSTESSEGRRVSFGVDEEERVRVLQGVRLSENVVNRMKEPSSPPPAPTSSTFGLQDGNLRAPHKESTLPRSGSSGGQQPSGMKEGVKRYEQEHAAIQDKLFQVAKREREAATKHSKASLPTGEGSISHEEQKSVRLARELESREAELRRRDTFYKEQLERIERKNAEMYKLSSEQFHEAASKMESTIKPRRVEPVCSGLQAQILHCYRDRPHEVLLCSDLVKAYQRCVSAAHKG
# Chain of UniProt P08758 (P08758 whole entry): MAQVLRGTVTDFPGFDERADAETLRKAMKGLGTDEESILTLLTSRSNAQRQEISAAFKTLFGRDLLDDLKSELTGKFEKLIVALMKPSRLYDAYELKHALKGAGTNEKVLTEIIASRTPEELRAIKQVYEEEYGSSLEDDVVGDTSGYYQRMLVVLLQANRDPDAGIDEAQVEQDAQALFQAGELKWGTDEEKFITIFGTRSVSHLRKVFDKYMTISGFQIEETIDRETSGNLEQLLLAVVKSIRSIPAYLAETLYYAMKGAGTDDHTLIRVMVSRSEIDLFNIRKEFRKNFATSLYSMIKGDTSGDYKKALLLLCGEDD
# Chain of UniProt O60287 (O60287 whole entry): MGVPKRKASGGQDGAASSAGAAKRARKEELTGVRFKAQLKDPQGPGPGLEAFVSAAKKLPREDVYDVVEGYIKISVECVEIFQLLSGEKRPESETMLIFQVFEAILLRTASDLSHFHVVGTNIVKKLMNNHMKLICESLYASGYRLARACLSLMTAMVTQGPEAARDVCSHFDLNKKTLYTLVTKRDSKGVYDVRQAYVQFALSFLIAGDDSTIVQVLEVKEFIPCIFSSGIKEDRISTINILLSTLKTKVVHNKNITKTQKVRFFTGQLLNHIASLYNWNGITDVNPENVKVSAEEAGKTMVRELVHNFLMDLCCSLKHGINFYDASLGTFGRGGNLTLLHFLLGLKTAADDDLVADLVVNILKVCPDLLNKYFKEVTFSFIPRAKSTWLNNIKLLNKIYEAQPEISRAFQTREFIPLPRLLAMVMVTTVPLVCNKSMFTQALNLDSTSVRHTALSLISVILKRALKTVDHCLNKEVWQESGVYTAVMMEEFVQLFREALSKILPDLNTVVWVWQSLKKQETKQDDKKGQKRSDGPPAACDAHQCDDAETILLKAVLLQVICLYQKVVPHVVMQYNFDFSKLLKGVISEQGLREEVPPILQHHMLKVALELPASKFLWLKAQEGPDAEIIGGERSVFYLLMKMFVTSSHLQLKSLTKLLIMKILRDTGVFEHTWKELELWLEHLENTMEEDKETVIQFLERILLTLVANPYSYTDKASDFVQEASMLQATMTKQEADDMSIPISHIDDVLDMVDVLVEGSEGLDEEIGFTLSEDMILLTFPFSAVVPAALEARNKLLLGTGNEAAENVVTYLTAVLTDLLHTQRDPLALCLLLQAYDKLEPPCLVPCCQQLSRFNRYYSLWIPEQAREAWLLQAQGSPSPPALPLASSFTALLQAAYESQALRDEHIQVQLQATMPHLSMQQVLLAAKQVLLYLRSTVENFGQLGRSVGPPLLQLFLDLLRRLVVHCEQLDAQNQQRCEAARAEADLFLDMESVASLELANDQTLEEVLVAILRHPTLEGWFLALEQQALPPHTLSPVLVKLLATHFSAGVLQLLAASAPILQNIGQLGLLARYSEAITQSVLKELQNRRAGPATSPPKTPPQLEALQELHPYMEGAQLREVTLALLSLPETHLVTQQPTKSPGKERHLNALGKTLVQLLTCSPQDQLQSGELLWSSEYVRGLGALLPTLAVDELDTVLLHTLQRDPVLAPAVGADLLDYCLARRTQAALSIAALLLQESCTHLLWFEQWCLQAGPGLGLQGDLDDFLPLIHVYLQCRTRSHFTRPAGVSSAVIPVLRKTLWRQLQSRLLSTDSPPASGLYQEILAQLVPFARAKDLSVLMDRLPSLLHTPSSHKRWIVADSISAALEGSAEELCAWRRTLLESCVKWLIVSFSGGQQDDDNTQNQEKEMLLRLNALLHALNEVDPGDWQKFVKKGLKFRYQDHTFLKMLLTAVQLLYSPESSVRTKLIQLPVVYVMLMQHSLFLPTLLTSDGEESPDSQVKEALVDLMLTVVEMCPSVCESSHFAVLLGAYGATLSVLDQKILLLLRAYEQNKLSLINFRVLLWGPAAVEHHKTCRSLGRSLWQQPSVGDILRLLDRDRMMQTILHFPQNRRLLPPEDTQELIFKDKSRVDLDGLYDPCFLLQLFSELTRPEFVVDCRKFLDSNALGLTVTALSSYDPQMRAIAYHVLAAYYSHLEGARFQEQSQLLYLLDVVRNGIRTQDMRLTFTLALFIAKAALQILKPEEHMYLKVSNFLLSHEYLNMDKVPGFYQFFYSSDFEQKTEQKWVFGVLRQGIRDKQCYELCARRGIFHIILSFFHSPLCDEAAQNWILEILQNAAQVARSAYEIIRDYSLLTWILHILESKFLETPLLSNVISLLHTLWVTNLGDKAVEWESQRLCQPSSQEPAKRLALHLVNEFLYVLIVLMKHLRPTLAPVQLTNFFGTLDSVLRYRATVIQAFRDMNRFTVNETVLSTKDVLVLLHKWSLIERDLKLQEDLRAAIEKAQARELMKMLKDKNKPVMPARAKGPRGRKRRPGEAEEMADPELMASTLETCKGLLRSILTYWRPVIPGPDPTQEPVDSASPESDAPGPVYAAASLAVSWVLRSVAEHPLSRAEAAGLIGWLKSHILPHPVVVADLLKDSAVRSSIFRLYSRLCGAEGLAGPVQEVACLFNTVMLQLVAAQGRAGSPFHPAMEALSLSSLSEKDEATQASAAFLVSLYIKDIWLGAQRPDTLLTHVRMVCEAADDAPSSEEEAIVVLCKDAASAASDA
# Chain of UniProt O43399 (O43399 whole entry): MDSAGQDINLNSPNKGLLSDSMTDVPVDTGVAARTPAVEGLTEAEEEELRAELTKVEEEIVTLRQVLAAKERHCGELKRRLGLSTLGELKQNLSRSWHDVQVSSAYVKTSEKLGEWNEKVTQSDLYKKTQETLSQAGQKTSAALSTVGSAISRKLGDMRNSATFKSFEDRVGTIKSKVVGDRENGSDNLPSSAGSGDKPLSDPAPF
Target,NP40-soluble protein abundance (concentration: 0.1mM),NP40-soluble protein abundance (concentration: 0.5mM),NP40-soluble protein abundance (concentration: 1mM),NP40-soluble protein abundance (concentration: 2mM),NP40-soluble protein abundance (concentration: 4mM),NP40-soluble protein abundance (concentration: 6mM),NP40-soluble protein abundance (concentration: 8mM),NP40-soluble protein abundance (concentration: 10mM)
J3QTA6|Q9BRQ6 (UniProt Q9BRQ6),1 ± 0.084,1.01 ± 0.083,1.12 ± 0.14,1.15 ± 0.054,1.15 ± 0.09,1.16 ± 0.062,1.22 ± 0.12,1.26 ± 0.21
UniProt O43399|O43399-5|O43399-7,0.814 ± 0.11,0.76 ± 0.039,1 ± 0.15,0.946 ± 0.028,0.91 ± 0.03,0.916 ± 0.033,0.875 ± 0.16,1.08 ± 0.15
UniProt O94964-2|O94964|O94964-4|X6R3R3,1.05 ± 0.11,0.998 ± 0.13,1.139 ± 0.011,1.07 ± 0.025,1.09 ± 0.047,1.03 ± 0.037,1.12 ± 0.072,0.994 ± 0.041
URB1 (UniProt O60287),1.07 ± 0.019,1.16 ± 0.061,1.21 ± 0.076,1.41 ± 0.097,1.79 ± 0.072,1.95 ± 0.13,2.18 ± 0.082,2.34 ± 0.033
ANXA5 (UniProt P08758),0.882 ± 0.07,0.908 ± 0.054,0.878 ± 0.077,0.854 ± 0.076,0.819 ± 0.073,0.843 ± 0.089,0.794 ± 0.081,0.809 ± 0.085
